Measurements published in PubChem BioAssay.
Activity calls are given as the source filed them.

Legend:
Albumin (Bos taurus) = Albumin (Bos taurus) (UniProt P02769); assay: bovine serum albumin binders on microarray, profiling panel, artefact control for SMM control protein annotation, biochemical, small-molecule microarray, Alexa647 label, 635/667 nm fluorescence (AID 1118); details: BSA-A647 binding, fluorescence 635 nm, higher = more signal;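 note: score merges 667 nm emission intensity and signal-to-noise per printed compound spot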
[1] = small-molecule microarray binders of probe aXIP, primary screen, biochemical, NeuroSMM set, 635/667 nm fluorescence (AID 1119); details: higher = more signal, called active from +8 up or from −8 down;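 note: probe is the protein aXip251-270 applied at 1 µg/mL to compound-printed slides; binding of probe to printed compounds measured as 667 nm fluorescence plus signal to noise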
[2] = small-molecule binders of probe aNOTCH3, primary screen, biochemical, small-molecule microarray, 635/667 nm fluorescence (AID 1120); details: higher = more signal;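 note: probe is a biotin-tagged antibody raised against NOTCH3 rather than NOTCH3 protein; score merges spot fluorescence near 667 nm with spot signal to noise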
[3] = small-molecule binders of probe aNOTCH2, primary screen, biochemical, small-molecule microarray, 635/667 nm fluorescence (AID 1121); details: higher = more signal;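 note: score merges feature fluorescence read at 667 nm with its signal to noise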
[4] = target: Carbonic anhydrase 2 (Homo sapiens) (UniProt P00918); assay: CAII small-molecule binders, profiling panel, biochemical, small-molecule microarray, Alexa647-labelled CAII (AID 1122); details: CAII-A647 binding fluorescence, higher = more signal
[5] = COS7 lysate on small-molecule microarray, probe aHis, 635 nm (AID 1123); details: COS7 cell lysate, fluorescence, higher = more signal;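 note: z-score combines 667nm fluorescence intensity with signal-to-noise per printed compound spot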
[6] = compound binding in COS7 lysate, probe aLAP1, primary screen, cell lysate, small-molecule microarray (AID 1124); details: probe aLAP1, fluorescence, higher = more signal;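 note: lysate comes from COS7 cells expressing LAP1 and is applied at 0.3 µg/mL; score merges spot fluorescence near 667 nm with signal-to-noise over triplicate slides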
Sam68 (KHDRBS1) = assay: Sam68 small-molecule binders, primary screen, biochemical, small-molecule microarray, 635 nm fluorescence (AID 1125); details: small-molecule microarray binding, higher = more signal;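 note: score merges 667 nm channel intensity with signal to noise over triplicate slides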
[7] = tested on: Chordin-like protein 2 (CHRDL2); assay: CHRDL2 small-molecule binders, primary screen, biochemical, small-molecule microarray, 635 nm fluorescence (AID 1126); details: small-molecule microarray binding, fluorescence 635 nm; higher = more signal;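 note: printed compound slides probed with Chrdl2 protein at 4 µg/mL for 1 h at 4 C; score merges 667 nm emission intensity with signal to noise over three replicate slides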
[8] = target: Concanavalin-A (Canavalia ensiformis) (UniProt P02866); assay: ConA small-molecule binders, primary screen, artefact control for SMM control protein annotation, biochemical, small-molecule microarray, Alexa647 label, 635 nm (AID 1127); details: ConA-A647 binding fluorescence, higher = more signal;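 note: z combines 667 nm emission intensity with signal-to-noise across three replicate slides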
[9] = anti-His antibody binders, primary screen, artefact control for SMM control protein annotation, biochemical, small-molecule microarray, 635 nm fluorescence (AID 1128); details: anti-His Alexa647 antibody binding, higher = more signal;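 note: score merges feature fluorescence with signal-to-noise for each printed compound spot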
[10] = tested on: Human papillomavirus type 1a E7 protein (residues 1-88); assay: HPV1a E7 small-molecule binders, primary screen, biochemical, small-molecule microarray, residues 1-88, 635 nm (AID 1129); details: small-molecule microarray binding, fluorescence 635 nm; higher = more signal
[11] = target: Focal adhesion kinase 1 (Homo sapiens) (UniProt Q05397); assay: small-molecule microarray binders of FAK, primary screen, biochemical, 635/667 nm fluorescence, BSA, DTT (AID 1130); details: PTK2 binding, 635 nm fluorescence, higher = more signal;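 note: composite of spot emission at 667 nm and signal to noise over triplicate slides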
[12] = tested on: Fibrinogen (Alexa647-labelled); assay: fibrinogen binders on compound microarrays, profiling panel, artefact control for SMM control-protein annotation, biochemical, small-molecule microarray, 635/667 nm fluorescence (AID 1131); details: fibrinogen-A647 binding fluorescence, higher = more signal;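 note: z-score merges 667 nm fluorescence with per-spot signal-to-noise over triplicate slides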
[13] = target: Follistatin (Homo sapiens) (UniProt P19883); assay: follistatin binders on small-molecule microarrays, primary screen, biochemical, small-molecule microarray, 635/667 nm fluorescence (AID 1132); details: FST binding, 635 nm fluorescence, higher = more signal
[14] = target: Fibroblast growth factor 2 (Homo sapiens) (UniProt P09038); assay: FGF2 binders on small-molecule microarrays, primary screen, biochemical, small-molecule microarray, 635/667 nm fluorescence (AID 1133); details: small-molecule microarray binding, FGF2, fluorescence 635/667; higher = more signal
[15] = mitochondrial membrane potential change in A549 cells, profiling panel, cell-based, JC-1 fluorescence, basal, 24 h, 100 nL (AID 1138); details: higher = more signal;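 note: A549 lung adenocarcinoma cells under basal conditions with no added stimulus; test concentration not given here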
Lefty1 = Lefty1 binders on small-molecule microarrays, primary screen, biochemical, small-molecule microarray, 635/667 nm fluorescence (AID 1139); details: small-molecule microarray binding, fluorescence 635/667; higher = more signal
[16] = tested on: wheat germ agglutinin (Triticum aestivum), Alexa647-labelled; assay: wheat germ agglutinin binders on compound microarrays, profiling panel, artefact control for SMM control-protein annotation, biochemical, small-molecule microarray, 635/667 nm fluorescence (AID 1140); details: WGA-A647 binding, 635 nm fluorescence, higher = more signal;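 note: score merges 667 nm feature emission with signal to noise over triplicate slides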
[17] = target: Luciferin 4-monooxygenase (Photinus pyralis) (UniProt P08659); assay: firefly luciferase enzyme inhibitors, primary screen, biochemical, luminescence, purified enzyme, 2006 set (AID 1141); details: SteadyGlo luminescence, 30 min, higher = more signal, called active from +8 up or from −8 down;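 note: cell-free assay with purified firefly luciferase at 100 ng per well in PBS; test concentration not given here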
Sequence of Luciferin 4-monooxygenase (Photinus pyralis) (P08659 whole entry, looked up): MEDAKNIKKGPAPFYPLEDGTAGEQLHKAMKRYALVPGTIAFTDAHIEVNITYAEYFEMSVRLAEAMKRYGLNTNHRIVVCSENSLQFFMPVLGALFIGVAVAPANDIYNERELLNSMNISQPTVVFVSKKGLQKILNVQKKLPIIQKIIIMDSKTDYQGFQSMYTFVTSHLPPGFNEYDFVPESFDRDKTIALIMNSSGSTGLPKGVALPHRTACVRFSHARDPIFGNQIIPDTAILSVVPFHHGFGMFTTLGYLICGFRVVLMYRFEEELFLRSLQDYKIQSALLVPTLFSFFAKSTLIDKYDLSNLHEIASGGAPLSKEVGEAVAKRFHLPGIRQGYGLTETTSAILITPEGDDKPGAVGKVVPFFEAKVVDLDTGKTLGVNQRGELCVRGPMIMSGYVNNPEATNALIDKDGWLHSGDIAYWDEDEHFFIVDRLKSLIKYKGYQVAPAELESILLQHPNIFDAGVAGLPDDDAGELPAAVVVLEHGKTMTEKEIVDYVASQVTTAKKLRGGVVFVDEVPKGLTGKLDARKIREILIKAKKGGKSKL

Sequence of Albumin (Bos taurus) (P02769 whole entry, looked up): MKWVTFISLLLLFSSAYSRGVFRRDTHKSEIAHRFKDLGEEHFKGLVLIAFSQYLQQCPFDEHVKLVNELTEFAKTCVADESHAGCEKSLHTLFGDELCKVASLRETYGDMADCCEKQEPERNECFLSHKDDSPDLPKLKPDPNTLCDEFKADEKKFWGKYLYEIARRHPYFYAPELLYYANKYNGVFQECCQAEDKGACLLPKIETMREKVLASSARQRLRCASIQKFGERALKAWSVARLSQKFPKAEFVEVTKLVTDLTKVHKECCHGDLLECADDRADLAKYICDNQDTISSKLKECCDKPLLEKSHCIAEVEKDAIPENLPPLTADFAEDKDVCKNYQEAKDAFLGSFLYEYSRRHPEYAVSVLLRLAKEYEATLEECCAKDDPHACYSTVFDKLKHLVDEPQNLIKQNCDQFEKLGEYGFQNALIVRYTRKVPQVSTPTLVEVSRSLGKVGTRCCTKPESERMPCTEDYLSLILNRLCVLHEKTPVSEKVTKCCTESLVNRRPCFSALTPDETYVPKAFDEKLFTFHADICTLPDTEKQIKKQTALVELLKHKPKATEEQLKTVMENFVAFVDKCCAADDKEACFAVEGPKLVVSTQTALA
Sequence of Concanavalin-A (Canavalia ensiformis) (P02866 whole entry, looked up): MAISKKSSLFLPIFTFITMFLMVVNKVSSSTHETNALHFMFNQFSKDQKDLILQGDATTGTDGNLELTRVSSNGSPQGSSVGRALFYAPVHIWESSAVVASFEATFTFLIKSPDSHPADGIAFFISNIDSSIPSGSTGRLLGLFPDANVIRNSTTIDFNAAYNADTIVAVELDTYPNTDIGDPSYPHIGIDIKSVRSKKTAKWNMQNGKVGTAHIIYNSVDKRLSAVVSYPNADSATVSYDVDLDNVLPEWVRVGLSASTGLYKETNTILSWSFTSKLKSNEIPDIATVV
Sequence of Focal adhesion kinase 1 (Homo sapiens) (Q05397 whole entry, looked up): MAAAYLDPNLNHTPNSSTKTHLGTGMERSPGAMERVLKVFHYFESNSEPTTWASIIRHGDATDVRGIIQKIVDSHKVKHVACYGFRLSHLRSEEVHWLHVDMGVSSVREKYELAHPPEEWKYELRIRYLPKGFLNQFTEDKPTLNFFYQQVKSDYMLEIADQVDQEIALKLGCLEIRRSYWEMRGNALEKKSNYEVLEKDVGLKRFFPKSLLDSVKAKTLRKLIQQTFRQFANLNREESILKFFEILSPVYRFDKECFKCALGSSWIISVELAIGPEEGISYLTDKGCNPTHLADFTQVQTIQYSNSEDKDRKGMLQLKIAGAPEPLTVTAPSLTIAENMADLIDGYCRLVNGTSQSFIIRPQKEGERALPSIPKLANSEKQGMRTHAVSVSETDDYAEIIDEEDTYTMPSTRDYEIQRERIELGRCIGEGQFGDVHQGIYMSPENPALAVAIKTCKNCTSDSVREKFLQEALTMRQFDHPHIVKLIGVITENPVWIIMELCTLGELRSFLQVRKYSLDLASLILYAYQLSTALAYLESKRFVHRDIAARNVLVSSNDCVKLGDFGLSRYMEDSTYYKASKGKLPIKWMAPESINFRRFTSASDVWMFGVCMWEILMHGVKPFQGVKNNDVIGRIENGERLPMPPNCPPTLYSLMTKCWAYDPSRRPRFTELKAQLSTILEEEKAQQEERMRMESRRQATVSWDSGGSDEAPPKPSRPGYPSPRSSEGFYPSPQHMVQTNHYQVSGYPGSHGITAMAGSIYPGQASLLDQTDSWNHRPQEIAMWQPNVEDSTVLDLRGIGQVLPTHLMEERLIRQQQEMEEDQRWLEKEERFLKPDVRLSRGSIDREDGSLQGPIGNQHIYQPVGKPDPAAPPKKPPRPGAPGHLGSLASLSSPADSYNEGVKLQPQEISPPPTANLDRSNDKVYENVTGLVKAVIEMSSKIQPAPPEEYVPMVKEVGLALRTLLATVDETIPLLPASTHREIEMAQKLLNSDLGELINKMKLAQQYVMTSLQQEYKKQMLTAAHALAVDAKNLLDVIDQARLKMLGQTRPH
Sequence of Fibroblast growth factor 2 (Homo sapiens) (P09038 whole entry, looked up): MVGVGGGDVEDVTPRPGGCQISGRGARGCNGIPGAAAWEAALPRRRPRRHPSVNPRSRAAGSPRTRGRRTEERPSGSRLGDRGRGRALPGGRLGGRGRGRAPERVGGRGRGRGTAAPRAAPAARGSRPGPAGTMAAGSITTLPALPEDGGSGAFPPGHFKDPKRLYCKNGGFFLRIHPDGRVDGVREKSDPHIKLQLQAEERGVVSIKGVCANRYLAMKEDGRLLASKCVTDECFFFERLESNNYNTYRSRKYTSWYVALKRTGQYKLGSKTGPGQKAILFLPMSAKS
Sequence of Follistatin (Homo sapiens) (P19883 whole entry, looked up): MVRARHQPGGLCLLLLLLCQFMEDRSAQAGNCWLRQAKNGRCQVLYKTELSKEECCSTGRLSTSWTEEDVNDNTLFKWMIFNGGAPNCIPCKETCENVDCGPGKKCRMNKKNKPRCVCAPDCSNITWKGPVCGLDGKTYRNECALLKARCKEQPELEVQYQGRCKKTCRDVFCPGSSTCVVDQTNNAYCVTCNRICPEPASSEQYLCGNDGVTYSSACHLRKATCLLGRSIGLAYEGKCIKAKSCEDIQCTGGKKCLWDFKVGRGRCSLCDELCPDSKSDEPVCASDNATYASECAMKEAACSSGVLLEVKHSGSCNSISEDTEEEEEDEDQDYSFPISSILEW

| SMILES | composite z-score (Albumin (Bos taurus)) | composite Z-score [1] | composite z-score [2] | composite z-score [3] | composite z-score [4] | composite z-score [5] | composite z-score [6] | composite z-score (Sam68 (KHDRBS1)) | composite z-score [7] | composite z-score [8] | composite z-score [9] | composite z-score [10] | composite z-score [11] | composite z-score [12] | composite z-score [13] | composite z-score [14] | z-score [15] | composite z-score (Lefty1) | composite z-score [16] | z-score [17] |
| --- | --- | --- | --- | --- | --- | --- | --- | --- | --- | --- | --- | --- | --- | --- | --- | --- | --- | --- | --- | --- |
| CCOC(=O)C[C@H]1[C@H](OC(=O)c2ccc(C(=O)c3ccccc3)cc2)[C@@H](NC(=O)Cc2ccc(OC)cc2)c2cc(OCCCO)ccc2N1C(=O)Cc1ccc(OC)cc1 | 0.602 | -0.333 (inactive) | 0.0397 | -0.0505 | 0.0899 | 0.954 | 0.397 | 1.05 | -0.49 | 1.01 | 0.0446 | 1.07 | 0.551 | 0.729 | 0.295 | -0.078 | 2.88 | 0.607 | 0.855 | -0.927 (inactive) |
| [N-]=[N+]=Nc1ccccc1[C@H]1OC(c2ccc(OCCCO)cc2)=N[C@@]1(Cc1ccccc1)C(N)=O | 0.869 | 0.382 (inactive) | 0.416 | 0.0521 | 0.623 | 0.798 | 0.577 | 1.31 | -0.751 | 1.16 | 2.59 | 1.21 | 0.0957 | 0.997 | 1.32 | 0.479 | 1.5 | 0.97 | 1.37 | -12.6 (active) |
| Cc1ccc(N2C(=O)c3ccccc3[C@](C)(C(=O)NCC(F)(F)F)[C@@H]2c2ccc(CO)cc2)nc1 | -1.6 | -0.326 (inactive) | -0.403 | -0.177 | 0.869 | -0.552 | 0.0759 | -1.78 | -1.8 | -1.26 | -1.32 | -1.22 | -0.637 | -1.94 | -1.6 | -0.986 | -0.2 | -2.1 | -0.188 | -0.679 (inactive) |
| C=CCC(OC(C)=O)[C@@H]1[C@@H](N(Cc2ccc(-c3cccc(C(F)(F)F)c3)o2)C(=O)c2ccc(-c3ccccc3)cc2)c2cc(OCCCO)ccc2N1C(=O)Cc1ccc(OC)cc1 (stereo not given in full) | -0.84 | 0.298 (inactive) | -0.0647 | -0.0832 | -0.149 | -0.249 | -0.231 | -0.836 | -0.0712 | -1.26 | -0.729 | 0.0685 | -0.0642 | -0.407 | 0.451 | -0.196 | 1.65 | -0.128 | 0.15 | -0.626 (inactive) |
| CC(C)(C)OC(=O)CC[C@@]1(C(=O)NCc2ccccc2)N=C(c2ccc(OCCCO)cc2)O[C@@H]1c1ccccc1CN=[N+]=[N-] | 0.871 | 0.647 (inactive) | 0.33 | -0.0736 | 0.596 | 2.02 | 0.379 | 1.15 | -0.521 | 1.09 | 2.59 | 1.22 | -0.128 | 0.933 | 1.34 | 0.915 | 0.641 | 0.148 | 1.27 | -1.24 (inactive) |
